Most compounds without a hit are left out; they make up all but 2.1% or so of the library.
NSD2 inh: blocks human histone methyltransferase NSD2; NSD2 peptide methylation, AlphaScreen, 120 min; O96028; hit rate 0.54% among 310,000; AID 743445; inhibition, % at 12.5 µM; in the data active = inhibition above about 50%
HIV Env fusion: blocks HIV Env-driven cell-cell fusion; hit rate 1.1% among 360,000; HeLa-JRFL Env/CEM21 cell fusion, luciferase; inhibition, % at 12.3 µM; AID 651610;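 active = mean replicate inhibition score of at least 50 and every replicate individually at or above 50; inconclusive = only one of the two criteria met; inactive = mean below 50 and not all replicates reaching 50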;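 note: 0% = plate neutral controls and 100% = maraviroc near 300 nM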
PGC1a acetyl inh: PGC1a acetylation modulation, inhibitor mode | U2OS PGC1a acetylation, AlphaScreen anti-acetyl-lysine; with virally co-expressed GCN5 acetyltransferase | inhibition, % at 15.6 µM | hit rate 0.17% among 350,000 | AID 651687;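 active = every replicate shows inhibition of at least 40%; inconclusive = mean inhibition at least 40% but some replicate below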;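 note: 0% = neutral control wells and 100% = positive control wells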
GSIS activator: GLuc luminescence reporter in INS-1E cells, primary screen for activators of glucose-dependent secretion of insulin; AID 743287; hit rate 0.61% among 370,000; activation, % at 16.6 µM; INS-1E GLuc reporter insulin secretion, 2-3 h;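 active = lowest replicate activation of at least 40%, so every replicate reaches that level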;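 note: 0% = median of neutral control wells and 100% = median of IBMX positive control wells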
MLL AF4-AF9 inh: MLL-AF4/AF9 protein interaction inhibition; AlphaScreen, biotin-AF4 peptide binding to FLAG-AF9; inhibition, % at 10 µM; P42568; hit rate 0.47% among 350,000; AID 651704;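 active = every replicate reaching a set inhibition limit, whatever the replicate mean, cut at about 25% in these data; inconclusive = mean inhibition reaches that limit but some replicates miss it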;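 note: 0% = plate neutral control median and 100% = total signal loss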
Target sequence (P42568 whole entry, looked up): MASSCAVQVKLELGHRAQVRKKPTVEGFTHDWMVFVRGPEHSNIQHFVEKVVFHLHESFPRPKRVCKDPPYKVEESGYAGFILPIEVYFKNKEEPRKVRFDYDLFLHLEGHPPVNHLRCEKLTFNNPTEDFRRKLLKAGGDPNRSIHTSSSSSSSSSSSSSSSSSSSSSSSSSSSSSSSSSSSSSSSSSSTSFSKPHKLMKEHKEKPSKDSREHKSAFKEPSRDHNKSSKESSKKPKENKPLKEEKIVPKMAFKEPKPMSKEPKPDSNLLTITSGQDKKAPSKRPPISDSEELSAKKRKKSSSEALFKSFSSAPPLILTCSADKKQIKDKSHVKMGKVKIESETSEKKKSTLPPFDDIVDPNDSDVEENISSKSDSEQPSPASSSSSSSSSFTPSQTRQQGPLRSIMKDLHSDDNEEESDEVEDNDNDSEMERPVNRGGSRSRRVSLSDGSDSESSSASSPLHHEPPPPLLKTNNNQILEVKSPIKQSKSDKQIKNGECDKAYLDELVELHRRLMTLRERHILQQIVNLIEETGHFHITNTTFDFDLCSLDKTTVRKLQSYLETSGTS
Active calls of the source: *; [ ] = another dose, or the depositor's remark.

For C[C@H]1CN([C@@H](C)CO)C(=O)c2cc(Br)cnc2O[C@@H]1CN(C)CC1CCCC1 the results were HIV Env fusion inconclusive, PGC1a acetyl inh 2.5, GSIS activator 5.5 and MLL AF4-AF9 inh -0.2.
`CN(CC(=O)N1CCOCC1)S(=O)(=O)c1ccc2ccccc2c1` gave NSD2 inh -1.2, HIV Env fusion 13.0, GSIS activator -3.6 and MLL AF4-AF9 inh -2.6.
Screening CCCC#Cc1ccc2c(c1)O[C@H](CN(C)S(=O)(=O)c1cccc(F)c1)[C@@H](C)CN([C@@H](C)CO)S2(=O)=O returned HIV Env fusion 11.2[16.7 µM], PGC1a acetyl inh -17.4, GSIS activator -11.7 and MLL AF4-AF9 inh 4.1.
Screening COc1ccc2cc(C=NS(=O)(=O)c3ccc(C)cc3)n(C)c2c1 returned HIV Env fusion 58.6*, PGC1a acetyl inh 8.9 and GSIS activator 8.1.
`N#C/C(=C/c1ccc(O)c(O)c1)c1nc2ccccc2[nH]1` gave NSD2 inh 66.7*, HIV Env fusion -100.2, GSIS activator -3.9 and MLL AF4-AF9 inh -2.2.
`Cc1onc(-c2c(F)cccc2Cl)c1C(=O)Nc1sc2c(c1C(N)=O)CCC2` gave NSD2 inh -0.5, HIV Env fusion 61.5*, PGC1a acetyl inh -16.8 and GSIS activator -5.2.
`CC(C)=NNC1=NC(C)(C)Cc2ccccc21` gave NSD2 inh -5.7, HIV Env fusion 1.4, PGC1a acetyl inh -7.3 and MLL AF4-AF9 inh 1.3.
Screening CN(Cc1cnc2nc(N)nc(N)c2n1)c1ccc(C(=O)NC(CCC(=O)O)C(=O)O)c2ccccc12 (stereo not given) returned NSD2 inh 1.0, HIV Env fusion 64.3*, PGC1a acetyl inh 8.2, GSIS activator 27.5 and MLL AF4-AF9 inh -1.1.
NC(=O)C1CC(=O)N(c2ccc(OCc3ccc([N+](=O)[O-])cc3)cc2)C1 (stereo not given) was read as NSD2 inh -0.1, HIV Env fusion -52.8, GSIS activator -16.3 and MLL AF4-AF9 inh -4.6.
Screening CCC(=O)Nc1ccc2c(c1)C(=O)N(C)C[C@H](OC)[C@H](C)CN(CCC(F)(F)F)[C@@H](C)CO2 returned HIV Env fusion 10.4[16.7 µM], PGC1a acetyl inh -12.0, GSIS activator 7.6 and MLL AF4-AF9 inh -2.7.
COCCCN=C1NN=C(c2cc(C)n(Cc3ccccc3Cl)c2C)CS1 was read as NSD2 inh 52.8*, HIV Env fusion -338.6, PGC1a acetyl inh 11.1, GSIS activator 5.3 and MLL AF4-AF9 inh 8.0.
Cc1ccccc1-n1c(=O)c2ccccc2n2cnnc12 was read as NSD2 inh -3.4 and HIV Env fusion 83.2*.
`COc1cccc(C(=O)N2CCN(C(=O)c3cccc4ccccc34)CC2)c1OC` gave NSD2 inh 1.2, PGC1a acetyl inh 3.9 and GSIS activator -9.2.
Screening CCCn1nc(C(=O)NC2CCCC2)c2ccccc2c1=O returned NSD2 inh -3.2, PGC1a acetyl inh -6.8, GSIS activator 57.9* and MLL AF4-AF9 inh -1.0.
For Cc1cc(O)c(N=Nc2ccc(C(=O)O)cc2)cc1C the results were NSD2 inh 8.6, HIV Env fusion -163.6, PGC1a acetyl inh 50.1* and MLL AF4-AF9 inh 6.4.
`CC(C)CCSc1nc(N)c(C#N)cc1C#N` gave NSD2 inh -1.3, HIV Env fusion 82.5*, PGC1a acetyl inh -6.7 and GSIS activator -10.6.
`CCCCCCSc1cc(-c2nc3cc(C)ccn3c2NC2CCCCC2)ccc1OC` gave HIV Env fusion 22.4, PGC1a acetyl inh -4.5, GSIS activator 34.2 and MLL AF4-AF9 inh 1.4.
For CCOC(=O)C1=C(C)N(C[C@@H]2CC[C@@H](Cc3ccc(-c4ccccc4)cc3)O2)C(=O)NC1c1ccc(C(F)(F)F)cc1 (stereo not given in full) the results were HIV Env fusion 67.1*, GSIS activator 15.3 and MLL AF4-AF9 inh -5.2.
For CC(=O)NC1=NC(=O)/C(=C/c2cc(C)n(-c3ccc(NC(C)=O)cc3)c2C)S1 the results were NSD2 inh -1.1, HIV Env fusion -23.5, PGC1a acetyl inh 2.1, GSIS activator -45.8 and MLL AF4-AF9 inh 1.7.
CCCNc1nc2c(c(=O)[nH]c(=O)n2C)n1Cc1ccc(F)cc1 was read as HIV Env fusion -8.4, PGC1a acetyl inh -8.9, GSIS activator 17.3 and MLL AF4-AF9 inh 1.4.
`C[C@@]12CC(=O)NC1N(C(=O)c1cccc(C(F)(F)F)c1)C(c1ccccc1O)C2` (stereo not given in full) gave NSD2 inh -11.6, HIV Env fusion 105.0* and PGC1a acetyl inh -1.4.
CCCC#Cc1ccc2c(c1)O[C@@H](CN(C)C(=O)C1CCCCC1)[C@@H](C)CN([C@H](C)CO)S2(=O)=O was read as HIV Env fusion 22.3[16.7 µM], PGC1a acetyl inh -16.6 and GSIS activator -17.8.
C[C@H]1CCCCO[C@@H](CN(C)Cc2ccccc2)[C@@H](C)CN([C@@H](C)CO)C(=O)c2cc(NC(=O)Nc3cccc4ccccc34)ccc2O1 was read as HIV Env fusion 109.9*[16.7 µM], PGC1a acetyl inh -14.6, GSIS activator -23.4 and MLL AF4-AF9 inh 2.9.
`C[C@H](CO)N1C[C@H](C)[C@H](CN(C)S(=O)(=O)c2ccc(Cl)cc2)Oc2ccc(NC(=O)Nc3ccc4c(c3)OCO4)cc2C1=O` gave HIV Env fusion 110.7*[16.7 µM], PGC1a acetyl inh -12.6, GSIS activator -18.3 and MLL AF4-AF9 inh 3.5.
`COc1ccc(OC)c(CN2CCN(C(=O)c3cc(S(=O)(=O)Nc4ccccc4OC)ccc3C)CC2)c1` gave NSD2 inh 4.2, HIV Env fusion -28.6, GSIS activator -5.1 and MLL AF4-AF9 inh 3.8.
CCOC(=O)Cn1c(S(=O)(=O)Cc2cccc(F)c2)nc(-c2ccccc2)c1-c1ccccc1 was read as NSD2 inh -0.3, HIV Env fusion 87.0*, PGC1a acetyl inh -17.2 and GSIS activator -2.2.
Screening O=C(c1cccc(F)c1)N1CCCc2ccccc21 returned NSD2 inh -2.0, HIV Env fusion 0.2, PGC1a acetyl inh 0.0, GSIS activator 84.1* and MLL AF4-AF9 inh -0.4.
`CCOC(=O)c1c(-c2ccccc2)csc1NC(=O)CSc1nnnn1C` gave NSD2 inh 5.6, HIV Env fusion inconclusive, PGC1a acetyl inh 7.7 and GSIS activator -16.9.
For COC(=O)CNC(=O)c1cccs1 the results were NSD2 inh 1.9, HIV Env fusion -19.0 and PGC1a acetyl inh 3.0.
For CCCN(C(=O)CCc1cn(CCC)c2ccccc12)c1ccc(Oc2cccnc2)cc1 the results were NSD2 inh 1.3, HIV Env fusion 69.8* and GSIS activator -22.4.

Bioassay records from PubChem BioAssay.
